Data taken from PubChem BioAssay.
Several values for one entry are separate records, joined by “and”; a condition that tells them apart may be missing. Equal values may be shown once. Activity calls are given as the source filed them.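 The calls were made as follows, unless noted: active = compounds whose cell count with miR-34 switched on is under 0.7 times the count with it off; inactive = the rest.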

Columns and labels:
[1] = system: Hepatitis C virus NS3 helicase; assay: HCV NS3 helicase inhibitors, primary screen, biochemical, fluorescence polarization, LOPAC1280 library (AID 687035; in the data active = inhibition above about 37%); conditions: Purified HCV NS3 helicase, Cy5-dT15 ssDNA binding fluorescence polarization; stronger effect = higher value; concentration not given here
[2] = Cy5 fluorescence quenching or enhancement artefacts, artefact control for HCV NS3 helicase inhibitor project, biochemical, LOPAC1280 (AID 687037; call rule not given here); conditions: Cy5-DNA-NS3h complex fluorescence interference counterscreen
[3] = sensitizers of A549 cells to miR-34 induction, primary screen, imaging, A549 dox-inducible miR-34, nuclei and caspase counts (AID 1347080); conditions: A549 miR-34 inducible, Hoechst nuclei count, 48 h
[4] = phospholipid biosynthesis inhibitors in animal cells, primary screen, cell-based, LOPAC library, screen 4 (AID 1347384; call rule not given here); conditions: phospholipid biosynthesis inhibition screen, at 10 µM
[5] = viability rescue of complex I mutant cybrids, primary screen, cell-based, galactose medium, ATP luminescence (AID 1645843;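 active = z-score of at least 1.8 in each of two replicates, scored against plate mean and spread of sample wells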;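 also: positive z means more ATP and so rescue of galactose-driven cybrid death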); conditions: complex I mutant cybrid cells, 72 h, stronger effect = higher value
[6] = survival rescue of mitochondrial mutant cells in low glucose, primary screen, MELAS cybrids, Rieske KO mouse fibroblasts, CellTiter-Glo (AID 1508586;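 active = mean z-score across replicates of 1.96 or higher in either the MELAS or the Rieske mutant cell line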;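 also: z relative to plate mean and SD of compound and empty wells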)
[7] = measured here: relative caspase fold change +Dox/-Dox
[8] = measured here: total cells with miR-34 induction, stronger effect = lower value
[9] = measured here: total cells without miR-34 induction
[10] = stronger effect = lower value, cell number ratio, induced over uninduced
[11] = MELAS cybrid survival, CellTiter-Glo 48 h, stronger effect = higher value
[12] = Rieske KO mouse fibroblast survival, CellTiter-Glo 72 h

Compound | inhibition [1] | fluorescence ratio (interference) [2] | fold change ([3]; stronger effect = lower value) | fold change [3, 7] | cell count [3, 8] | cell count [3, 9] | outcome [4] | z-score [5] | fold change [3, 10] | z-score [6, 11] | z-score [6, 12]
O=C1/C(=C/c2ccccc2)C[C@@]2(O)[C@H]3Cc4ccc(O)c5c4[C@@]2(CCN3CC2CC2)[C@H]1O5 | -4% (inactive) | 1 (inactive) | 1.23 (inactive) | 1.39 | 588 | 478 | inactive | -1 (inactive) |  |  | 
O=c1[nH]c2ccc(Cl)cc2c(NC2CN3CCC2CC3)c1-c1nc2ccccc2[nH]1 (stereo not drawn) |  |  |  | 1.09 | 1120 | 1200 |  |  | 0.941 (inactive) | 1.28 (inactive) | -3.49
CC1OC(OC2CC(O)[C@]3(CO)[C@H]4C(O)C[C@]5(C)C(C6=CC(=O)OC6)CC[C@]5(O)[C@@H]4CC[C@]3(O)C2)C(O)C(O)C1O (stereo partly drawn) |  |  |  | 1.17 | 388 | 456 |  |  | 0.851 (inactive) | 0.346 (inactive) | -0.151
C[C@H](N)Cc1cccc(C(F)(F)F)c1 | -3% (inactive) | 1 (inactive) | 0.951 (inactive) | 1.01 | 10400 | 11000 | inactive | 0.04 (inactive) |  |  | 
Clc1ccc(C(Cn2ccnc2)OCc2c(Cl)cccc2Cl)c(Cl)c1 (stereo not drawn) |  |  |  | 1.06 and 1.05 | 8420 and 7330 | 9620 and 7910 |  |  | 0.876 (inactive) and 0.926 (inactive) | -0.214 (inactive) and 1.01 (inactive) | -1.26 and 0.334
c1cc2c(cc1C1OC[C@H]3C(c4ccc5c(c4)OCO5)OC[C@H]13)OCO2 (stereo partly drawn) |  |  |  | 0.861 | 8900 | 9620 |  |  | 0.925 (inactive) | -0.349 (inactive) | 0.747
O=C1CC[C@@]2(O)C3Cc4ccc(O)c5c4[C@@]2(CCN3CC2CC2)C1O5 (stereo partly drawn) |  |  | 0.922 (inactive) | 4.62 | 8340 | 9040 |  |  |  | 1.92 (inactive) | -1.89
Cc1cc(C(=O)CN2CCCC2)c(C)n1-c1ccc(F)cc1 |  |  | 0.909 (inactive) | 0.246 | 8040 | 8840 |  |  |  | -0.384 (inactive) | 0.483
CC(=Cc1csc(C)n1)C1CC2OC2CCCC(C)C(O)C(C)C(=O)C(C)(C)C(O)CC(=O)O1 (stereo not drawn) |  |  |  | 1.17 | 1520 | 1410 |  |  | 1.08 (inactive) | 1.25 (inactive) | 0.224
CC1CNCCc2ccc(Cl)cc21 (stereo not drawn) |  |  | 0.911 (inactive) | 0.645 | 8250 | 9060 |  |  |  | -0.213 (inactive) | -0.176
C[C@]12NC(Cc3ccccc31)c1ccccc12 |  |  | 0.981 (inactive) | 0.318 | 8080 | 8230 |  |  |  | -0.147 (inactive) | -0.0728
CC(C)(C)[C@@]1(O)C[C@@H]2OC(=O)C[C@@]23C(=O)O[C@H]2OC(=O)C(O)C213 (stereo partly drawn) |  |  |  | 1.49 | 8490 | 9500 |  |  | 0.894 (inactive) | -0.286 (inactive) | 0.895
CN1CCN(c2nc3ccccc3nc2Cl)CC1 |  |  |  | 0.445 | 7800 | 8250 |  |  | 0.946 (inactive) | -0.222 (inactive) | -0.11
CCC1C=CC=CCC(C)C(O)[C@@](C)(O)C(=O)C(C)[C@@H](O)C(C)C(=O)C(C)C(O)C(C)C=CC(=O)OC2C(C)[C@]3(CCC(C)C(CC(C)O)O3)OC(CC1)[C@H]2C (stereo partly drawn) |  |  |  | 0.572 | 3070 | 2800 |  |  | 1.1 (inactive) | -0.13 (inactive) | -0.402
CN1CC[C@@]2(C)c3cc(OC(=O)Nc4ccccc4)ccc3N(C)[C@@H]12 | -3% (inactive) | 1 (inactive) | 0.963 (inactive) | 1.22 | 10200 | 10600 | inactive | -0.985 (inactive) |  |  | 
Cc1ccc(-n2nccn2)c(C(=O)N2CCN(c3nc4cc(Cl)ccc4o3)CCC2C)c1 (stereo not drawn) |  |  | 0.837 (inactive) | 0.399 | 6970 | 8330 |  |  |  | -0.269 (inactive) | -2.87
CC=C(C)C(=O)NC(c1ccccc1)C(O)C(=O)OC1C[C@@]2(O)C(OC(=O)c3ccccc3)[C@@H]3[C@]4(OC(C)=O)COC4CC(O)[C@@]3(C)C(=O)C(OC(C)=O)C(=C1C)C2(C)C (stereo partly drawn) |  |  |  | 0.457 | 1460 | 1150 |  |  | 1.27 (inactive) | 1.29 (inactive) | 0.0967
CC(=O)Nc1ccc(Cc2ccc(NC(C)=O)cc2)cc1 |  |  | 0.888 (inactive) | 0.668 | 8350 | 9400 |  |  |  | -0.423 (inactive) | 0.257
C[C@]12CC[C@@H]3[C@@H](CC[C@@]45O[C@@H]4C(O)=C(C#N)C[C@]35C)[C@@H]1CCC2O (stereo partly drawn) |  |  | 0.917 (inactive) | 0.921 | 7740 | 8440 |  |  |  | -0.378 (inactive) | 0.316
C=CCN1CC[C@]23c4c5ccc(O)c4O[C@H]2C(=O)CC[C@@]3(O)C1C5 |  |  | 0.942 (inactive) | 1.73 | 7860 | 8350 |  |  |  | 0.0762 (inactive) | -0.34
CC(C)[C@@]12OC1C1O[C@]13[C@]1(OC1C[C@@H]1C4=C(CC[C@@]13C)C(=O)OC4)C2O (stereo partly drawn) |  |  |  | 0.482 | 1650 | 1670 |  |  | 0.989 (inactive) | 1.17 (inactive) | -0.457
Fc1cc(F)c2c(c1)[C@H]1C=CC[C@@H]1C(c1cccnc1)N2 (stereo partly drawn) |  |  |  | 0.287 | 1650 | 1710 |  |  | 0.966 (inactive) | 1.16 (inactive) | 0.671
